Holding throughout (design): scale not given: direction of the effect not stated beside the values
Test [1] deals with Protein translocase subunit SecA (Escherichia coli (strain K12)) (UniProt P10408). The test can be described thus: Assay to Identify E. coli SecA ATPase Inhibitors. The format is functional. The note with it: 30 µM.
In test [2] the target is T1, Ubiquitin-activating enzyme e1, putative (Leishmania donovani (strain BPK282A1)) (UniProt E9BSI1).
T1 sequence (whole entry): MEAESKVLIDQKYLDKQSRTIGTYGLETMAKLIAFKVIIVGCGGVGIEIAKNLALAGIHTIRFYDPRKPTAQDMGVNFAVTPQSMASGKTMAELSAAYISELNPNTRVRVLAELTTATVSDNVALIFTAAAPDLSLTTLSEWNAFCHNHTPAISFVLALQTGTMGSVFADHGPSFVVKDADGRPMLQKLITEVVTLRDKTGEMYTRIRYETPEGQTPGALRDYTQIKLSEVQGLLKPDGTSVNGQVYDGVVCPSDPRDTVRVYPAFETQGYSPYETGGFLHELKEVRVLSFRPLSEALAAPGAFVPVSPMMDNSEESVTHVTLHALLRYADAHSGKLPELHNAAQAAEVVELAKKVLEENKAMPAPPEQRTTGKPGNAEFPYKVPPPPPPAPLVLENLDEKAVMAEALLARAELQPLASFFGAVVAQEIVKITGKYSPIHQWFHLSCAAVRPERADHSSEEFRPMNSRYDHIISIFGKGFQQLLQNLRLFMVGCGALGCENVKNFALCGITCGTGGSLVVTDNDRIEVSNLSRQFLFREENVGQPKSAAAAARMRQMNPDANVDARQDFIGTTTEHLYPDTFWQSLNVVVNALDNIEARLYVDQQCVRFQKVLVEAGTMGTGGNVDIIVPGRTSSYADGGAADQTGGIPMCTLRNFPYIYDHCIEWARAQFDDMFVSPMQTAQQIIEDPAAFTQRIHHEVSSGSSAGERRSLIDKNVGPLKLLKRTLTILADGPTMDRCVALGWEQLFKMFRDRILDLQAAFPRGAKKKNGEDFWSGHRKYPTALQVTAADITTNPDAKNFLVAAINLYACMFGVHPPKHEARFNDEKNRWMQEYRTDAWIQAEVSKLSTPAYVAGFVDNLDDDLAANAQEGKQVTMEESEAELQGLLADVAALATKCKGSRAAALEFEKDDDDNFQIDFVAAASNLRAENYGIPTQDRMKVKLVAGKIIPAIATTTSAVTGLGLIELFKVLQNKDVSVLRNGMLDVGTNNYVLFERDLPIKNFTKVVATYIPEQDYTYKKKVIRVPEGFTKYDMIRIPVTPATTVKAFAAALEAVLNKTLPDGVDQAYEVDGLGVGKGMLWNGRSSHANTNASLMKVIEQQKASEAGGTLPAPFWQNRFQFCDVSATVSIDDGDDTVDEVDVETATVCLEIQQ
The test can be described thus: Leishmania donovani Ubiquitin Activating Enzyme (LdE1). The format is functional. To be noted: 30 µM.

Test [3] has as its target Sialic acid-binding Ig-like lectin 9 (Homo sapiens) (UniProt Q9Y336). The test can be described thus: Hs-Siglec9 ALPHAscreen SOP 20170721. The note with it: 10 µM. For orientation: In Alpha technology, singlet oxygen from a donor bead excites a nearby acceptor bead.
The next test has as its system Trypanosoma cruzi. The test can be described thus: Trypanosoma cruzi phosphomannomutase and mannose-1-phosphate guanylyltransferase assay. The format is functional. To be noted: 10 µM.
Test [4] deals with T2, Arginase-2, mitochondrial (Homo sapiens) (UniProt P78540).
T2 sequence (whole entry): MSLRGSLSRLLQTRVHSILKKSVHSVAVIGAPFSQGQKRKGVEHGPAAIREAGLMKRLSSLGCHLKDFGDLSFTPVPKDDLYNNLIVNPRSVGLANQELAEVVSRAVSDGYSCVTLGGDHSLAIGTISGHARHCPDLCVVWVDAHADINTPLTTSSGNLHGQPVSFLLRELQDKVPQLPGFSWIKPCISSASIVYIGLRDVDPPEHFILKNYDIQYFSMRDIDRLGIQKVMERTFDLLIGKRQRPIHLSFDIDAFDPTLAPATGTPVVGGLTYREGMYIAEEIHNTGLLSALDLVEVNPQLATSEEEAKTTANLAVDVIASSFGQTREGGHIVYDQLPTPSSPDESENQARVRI
The test can be described thus: in vitro enzyme assay to detect the production of urea directly proportional to the activity of Arginase II. Also: in the data most compounds retested in dose-response had high values. The format is functional. To be noted: 33.3 µM.

Test [5] deals with T3, Proteasome subunit beta (Trypanosoma cruzi) (UniProt O96673).
T3 sequence (whole entry): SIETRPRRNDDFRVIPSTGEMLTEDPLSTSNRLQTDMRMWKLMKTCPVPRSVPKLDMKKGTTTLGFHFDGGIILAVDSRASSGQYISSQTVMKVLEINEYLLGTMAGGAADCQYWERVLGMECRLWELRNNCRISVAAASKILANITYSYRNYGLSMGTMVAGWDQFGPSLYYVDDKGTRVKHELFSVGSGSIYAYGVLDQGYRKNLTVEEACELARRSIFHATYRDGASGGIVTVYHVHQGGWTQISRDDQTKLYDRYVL
The test can be described thus: Trypanosoma cruzi proteasome chymotrypsin-like activity (TcProtChymo) assay. Also: in the data most compounds retested in dose-response had high values. The format is functional. The note with it: 9.37 µM.

The species named for another test is Homo sapiens. The test can be described thus: To identify inhibition of the IFN signalling (Jak-Stat) pathway via expression of an eGFP reporter gene under the control of an IFN-stimulated response element (ISRE) containing MxA promoter. The format is functional. The note with it: 30 µM. (In general: Reporter assays use an easily measured gene product as a stand-in for the process of interest.)

Test [6] addresses T4, Tyrosyl-tRNA synthetase, putative (Trypanosoma cruzi (strain CL Brener)) (UniProt Q4DSP6).
T4 sequence (whole entry): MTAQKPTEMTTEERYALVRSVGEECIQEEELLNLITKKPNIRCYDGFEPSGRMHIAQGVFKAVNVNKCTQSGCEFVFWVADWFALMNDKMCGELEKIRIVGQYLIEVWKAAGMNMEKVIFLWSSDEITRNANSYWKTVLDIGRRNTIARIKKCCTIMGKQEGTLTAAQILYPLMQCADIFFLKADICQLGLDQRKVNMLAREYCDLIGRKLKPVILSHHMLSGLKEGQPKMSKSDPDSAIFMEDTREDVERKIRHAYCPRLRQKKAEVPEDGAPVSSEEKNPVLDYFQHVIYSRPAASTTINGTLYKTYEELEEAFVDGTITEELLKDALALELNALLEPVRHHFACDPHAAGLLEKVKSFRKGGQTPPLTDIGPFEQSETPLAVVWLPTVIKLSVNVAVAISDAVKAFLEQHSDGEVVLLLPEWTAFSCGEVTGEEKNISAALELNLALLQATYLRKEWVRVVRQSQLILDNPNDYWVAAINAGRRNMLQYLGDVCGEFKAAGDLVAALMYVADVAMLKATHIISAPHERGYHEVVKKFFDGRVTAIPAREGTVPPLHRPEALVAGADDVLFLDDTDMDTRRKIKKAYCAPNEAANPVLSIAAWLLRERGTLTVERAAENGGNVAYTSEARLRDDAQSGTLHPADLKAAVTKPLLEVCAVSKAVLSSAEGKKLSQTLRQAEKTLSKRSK
The test can be described thus: Trypanosoma cruzi tyrosyl tRNA synthetase (TcYRS) _High Tyrosine SOP. Also: in the data most compounds retested in dose-response had high values. The format is functional. The note with it: 30 µM.

Test [7] deals with T4, Tyrosyl-tRNA synthetase, putative (Trypanosoma cruzi (strain CL Brener)). The test can be described thus: Trypanosoma cruzi tyrosyl tRNA synthetase (TcYRS) SOP. The format is functional. The note with it: 30 µM.
In test [8] the target is Chromo domain-containing protein 1 (Saccharomyces cerevisiae (strain ATCC 204508 / S288c) (Baker's yeast)) (UniProt P32657). The test can be described thus: ScCHD-1 Enzyme Inhibition Assay. Also: in the data most compounds retested in dose-response had high values. To be noted: 30 µM. The format is functional.
Chromo domain-containing protein 1 (Saccharomyces cerevisiae (strain ATCC 204508 / S288c) (Baker's yeast)), sequence (P32657 whole entry, the tested form may be a part): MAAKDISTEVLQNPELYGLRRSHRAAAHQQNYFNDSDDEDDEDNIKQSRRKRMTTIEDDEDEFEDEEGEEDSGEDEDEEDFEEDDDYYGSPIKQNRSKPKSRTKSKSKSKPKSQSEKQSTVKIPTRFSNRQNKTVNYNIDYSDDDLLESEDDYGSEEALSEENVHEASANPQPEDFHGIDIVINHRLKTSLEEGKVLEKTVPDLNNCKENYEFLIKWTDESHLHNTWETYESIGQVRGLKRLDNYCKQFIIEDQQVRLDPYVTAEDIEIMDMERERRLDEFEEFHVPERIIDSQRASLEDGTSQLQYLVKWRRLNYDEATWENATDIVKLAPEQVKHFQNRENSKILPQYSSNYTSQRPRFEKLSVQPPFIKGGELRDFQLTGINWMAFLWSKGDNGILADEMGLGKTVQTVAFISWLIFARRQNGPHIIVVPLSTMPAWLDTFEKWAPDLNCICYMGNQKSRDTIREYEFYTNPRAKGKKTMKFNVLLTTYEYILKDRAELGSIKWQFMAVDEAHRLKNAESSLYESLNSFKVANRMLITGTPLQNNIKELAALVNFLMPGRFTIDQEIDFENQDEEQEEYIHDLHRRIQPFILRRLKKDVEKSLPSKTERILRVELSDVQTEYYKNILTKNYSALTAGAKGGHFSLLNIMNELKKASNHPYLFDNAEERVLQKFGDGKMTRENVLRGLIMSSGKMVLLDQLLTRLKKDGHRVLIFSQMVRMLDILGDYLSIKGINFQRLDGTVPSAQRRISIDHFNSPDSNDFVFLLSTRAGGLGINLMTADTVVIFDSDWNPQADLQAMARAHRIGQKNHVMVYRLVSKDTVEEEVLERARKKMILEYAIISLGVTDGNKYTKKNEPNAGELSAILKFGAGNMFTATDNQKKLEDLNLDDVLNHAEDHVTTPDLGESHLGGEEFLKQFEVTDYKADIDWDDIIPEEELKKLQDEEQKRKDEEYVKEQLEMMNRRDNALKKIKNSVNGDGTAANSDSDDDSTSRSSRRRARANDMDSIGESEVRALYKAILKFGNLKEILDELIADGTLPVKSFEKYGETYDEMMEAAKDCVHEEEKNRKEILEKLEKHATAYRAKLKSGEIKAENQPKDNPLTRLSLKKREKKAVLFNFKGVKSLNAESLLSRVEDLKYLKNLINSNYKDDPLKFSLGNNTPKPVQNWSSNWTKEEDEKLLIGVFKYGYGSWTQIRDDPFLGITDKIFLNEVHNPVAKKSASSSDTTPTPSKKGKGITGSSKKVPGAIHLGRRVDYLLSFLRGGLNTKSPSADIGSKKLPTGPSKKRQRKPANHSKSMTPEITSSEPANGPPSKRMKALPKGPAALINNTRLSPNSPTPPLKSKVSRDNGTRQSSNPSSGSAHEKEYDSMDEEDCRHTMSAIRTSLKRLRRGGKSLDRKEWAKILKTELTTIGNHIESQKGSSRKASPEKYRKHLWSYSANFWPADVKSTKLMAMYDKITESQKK
For the next test, the system named is N/A. The test can be described thus: Trypanosoma cruzi proteasome luciferase counter-screen. The format is functional. The note with it: 9.37 µM. On the technique in general: A counterscreen serves to expose hits that act by an unwanted route or on another target.

Molecules are shown by their SMILES. Where “and” joins values, the source holds several entries; their conditions need not be identical. Equal values may be shown once. For some of these results: Potency and affinity values are given separately.

Protein translocase subunit SecA (Escherichia coli (strain K12)), sequence (P10408 whole entry): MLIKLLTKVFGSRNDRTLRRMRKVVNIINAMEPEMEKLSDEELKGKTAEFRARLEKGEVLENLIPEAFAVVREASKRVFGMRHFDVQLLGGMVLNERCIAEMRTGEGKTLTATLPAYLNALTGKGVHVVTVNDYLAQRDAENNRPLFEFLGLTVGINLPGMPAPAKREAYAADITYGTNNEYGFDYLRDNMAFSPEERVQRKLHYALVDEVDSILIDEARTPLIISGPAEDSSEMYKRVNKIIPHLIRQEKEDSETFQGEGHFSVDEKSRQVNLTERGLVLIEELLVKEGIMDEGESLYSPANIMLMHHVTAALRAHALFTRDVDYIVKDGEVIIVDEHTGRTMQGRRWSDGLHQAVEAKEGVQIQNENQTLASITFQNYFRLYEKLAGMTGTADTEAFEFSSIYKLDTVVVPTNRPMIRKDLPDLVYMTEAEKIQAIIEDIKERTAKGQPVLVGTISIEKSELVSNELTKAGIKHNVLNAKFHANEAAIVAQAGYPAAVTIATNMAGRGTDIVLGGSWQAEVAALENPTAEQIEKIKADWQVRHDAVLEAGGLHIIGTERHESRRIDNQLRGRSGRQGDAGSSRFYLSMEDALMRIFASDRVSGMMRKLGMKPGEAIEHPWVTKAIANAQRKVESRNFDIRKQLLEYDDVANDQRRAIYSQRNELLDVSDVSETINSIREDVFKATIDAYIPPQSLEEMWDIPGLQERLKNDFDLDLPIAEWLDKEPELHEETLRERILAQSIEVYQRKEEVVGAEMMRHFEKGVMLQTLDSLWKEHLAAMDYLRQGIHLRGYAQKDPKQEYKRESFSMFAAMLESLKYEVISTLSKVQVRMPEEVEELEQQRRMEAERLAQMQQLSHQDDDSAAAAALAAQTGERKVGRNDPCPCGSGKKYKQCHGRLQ
Sialic acid-binding Ig-like lectin 9 (Homo sapiens), sequence (Q9Y336 whole entry): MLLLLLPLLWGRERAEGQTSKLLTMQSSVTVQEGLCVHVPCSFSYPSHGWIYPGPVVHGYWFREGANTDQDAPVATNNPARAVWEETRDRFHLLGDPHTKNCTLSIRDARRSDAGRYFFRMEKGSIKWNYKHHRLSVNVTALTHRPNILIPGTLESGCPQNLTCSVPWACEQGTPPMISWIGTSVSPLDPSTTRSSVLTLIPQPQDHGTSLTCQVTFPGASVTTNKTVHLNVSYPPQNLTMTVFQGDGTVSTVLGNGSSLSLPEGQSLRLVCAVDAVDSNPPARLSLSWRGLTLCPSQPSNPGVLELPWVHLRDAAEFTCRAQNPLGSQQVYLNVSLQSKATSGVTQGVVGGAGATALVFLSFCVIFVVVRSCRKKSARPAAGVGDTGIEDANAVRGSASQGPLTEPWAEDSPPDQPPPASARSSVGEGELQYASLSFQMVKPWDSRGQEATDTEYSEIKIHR

Consider `CN1CCC/C1=N\S(=O)(=O)c1ccc(NC(=O)c2cccs2)cc1`, for which the Percent Effect in test [1] is 0.351%; in test [2], 15.6%; in test [3] it was -0.824%; in the test on Trypanosoma cruzi it was 3.73%; in [4], -3.48%; in test [5], 12.5%. Also, the Percent Effect in the test listed under Homo sapiens was 8.73%; in test [6], 7.84%; in test [7], 21.2%; in [8] it was -10.9%.
Turning to `CC(c1cccc(S(N)(=O)=O)c1)N(C)CCc1ccccc1` (centres undefined), the Percent Effect in test [1] was -0.406%; in test [2] it was 20.8%; in test [3], -4.37%; in the test on Trypanosoma cruzi, -0.933%; in test [4], -4.3%; in test [5], 10.9%. Moreover, the Percent Effect is 13.6% in the test filed under Homo sapiens, 6.86% in [6], 16.5% in test [7] and -9.02% in test [8].
With `Cc1[nH]/c(=N\C(=O)c2csc(NC3CC3)n2)sc1C`, the Percent Effect in test [1] is -5.11%; in test [2], 8.11%; in test [3], -0.99%; in the test with Trypanosoma cruzi it was -1.84%; in [4] it was -1.75%; in the test listed under Homo sapiens it was 10.7%. For the same molecule, the Percent Effect in test [6] came out at 11.2%; in test [7], 14.6%; in [8] it was 14.5%.
As for `Cc1n[nH]c(=O)c2c(NC(=O)CN3CCCC(C(F)(F)F)C3)oc(C)c12` (centres undefined), the Percent Effect in [1] is 2.19%; in [2], 23.1%; in test [3] it was -19.8%; in the test with Trypanosoma cruzi it was 1.41%; in test [4], 0%; in [5], 17.7%. Also, the Percent Effect in the test listed under Homo sapiens is -1.71%; in test [6] it was 3.35%; in test [7], 22.9%; in test [8], -4.61%.
As to `CN1CCN(CC2CC2)C(=O)c2cnc(N3CCCCC3)nc21`, the Percent Effect was -6.28% in [1]; -45.3% in test [2]; 3.74% in test [3]; -1.41% in the test with Trypanosoma cruzi; -3.99% in test [4]; -4.83% in test [5]. The Percent Effect in the test filed under Homo sapiens is 19%; in test [6], -2.63%; in test [7] it was -5.13%; in test [8], -2.64%.
Consider `CCOC(=O)N1CCN(C(=O)c2sc(-c3ccccc3F)nc2C)CC1`, for which the Percent Effect was -2.12% in [1]; 5.41% in test [2]; 6.21% in [3]; 0.097% in the test on Trypanosoma cruzi; 30.4% in test [4]; 13.5% in [5]. In addition, the Percent Effect in the test listed under Homo sapiens is -3.93%; in test [6] it was 4.79%; in test [7] it was 14.6%; in test [8], -4.07%.
In the case of `Fc1cnc(N2CCOC3(CCN(Cc4ccsc4)CC3)C2)nc1`, the Percent Effect is -0.851% in test [1]; 3.9% in test [2]; -6.39% in test [3]; -6.52% in the test on Trypanosoma cruzi; 6.88% in test [4]; 5.37% and 9.17% in the test with N/A. Also, the Percent Effect in the test filed under Homo sapiens was 4.01%; in test [6] it was 11.1%; in [7], 7.69%; in test [8], -4.59%.
Regarding `CN1CCN(c2cc(CNC(=O)c3ccc(=O)n(C)c3)ccn2)CC1`, the Percent Effect in [1] was -2.29%; in test [2], 20.5%; in [3], -8.46%; in the test on Trypanosoma cruzi, 7.04%; in [4], 2.87%; in test [5], 13.9%. Besides, the Percent Effect in the test filed under Homo sapiens was 13.3%; in test [6] it was -0.478%; in test [7] it was 22.9%; in [8], -8.95%.
Regarding `CN(C)C(=O)CN1C(=O)CCC12CCN(Cc1ccc(F)cc1)CC2`, the Percent Effect is -1.87% in test [1]; 22.1% in test [2]; -5.35% in [3]; 0.188% in the test with Trypanosoma cruzi; 3.2% in test [4]; 18.1% in test [5]. The Percent Effect was 14% in the test filed under Homo sapiens, 9.66% in test [6], 15% in [7] and -11.4% in [8].
Take `CCn1cc(C(=O)N2CCCC(c3[nH]ncc3S(C)(=O)=O)C2)cn1` (centres undefined): the Percent Effect is -2.25% in [1]; 12% in [2]; -0.292% in test [3]; 0.395% with Trypanosoma cruzi; -0.443% in test [4]; 13.1% in test [5]. For the same molecule, the Percent Effect in the test listed under Homo sapiens is -2.06%; in [6], 4.23%; in test [7], 20%; in test [8] it was -20.4%.
As for `CC(=O)N(Cc1noc(C2CC2)n1)C1CCN(Cc2ccncc2)C1` (centres undefined), the Percent Effect in test [1] is -3.41%; in test [2], 5.13%; in test [3], -20.1%; with Trypanosoma cruzi, 11.6%; in [4], -4.51%; in test [5] it was 4.86%. In addition, the Percent Effect in the test listed under Homo sapiens was 4.66%; in test [6], 1.44%; in test [7], 10.8%; in test [8], -5.11%.

Source of the values: ChEMBL document CHEMBL3988442, “University of Dundee, Small-Polar-MMV Screening Library” (2021).
